Measured values reported in the supplement of paper PMC12297408.
A number with no mark means an inactive call.

System: Plasmodium falciparum NF54/iGP1_RE9H ulg8 stage V gametocytes
Experiment: gametocyte viability (luciferase signal relative to DMSO control) (% of DMSO control); higher = less gametocytocidal activity, active = 50 or less
Conditions: exposure time: 72 h
In short: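 Viability was calculated relative to the mean of DMSO vehicle wells on each plate. Day-12 stage V gametocytes of line NF54/iGP1_RE9Hulg8 (~2.5% gametocytemia, 3% hematocrit, 0.5% Albumax II medium) were exposed in 96-well plates to compounds at final 10 µM or 1 µM, one well each, for 72 h at 37 °C. Luminescence was then read on an IVIS Lumina II after D-luciferin addition.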

| SMILES | gametocyte viability (concentration: 1 µM) | gametocyte viability (concentration: 10 µM) |
| --- | --- | --- |
| O=C(NC1CCNCC1)c1n[nH]cc1NC(=O)c1c(Cl)cccc1Cl | 99.2 | 69.7 |
| C#Cc1cccc(Nc2ncnc3cc(OCCOC)c(OCCO)cc23)c1 [OSI-420 (Desmethyl Erlotinib)] | 92.8 | 97 |
| O=C(Cc1ccc(-c2ccc(OCCN3CCOCC3)cc2)cn1)NCc1ccccc1 | 99.7 | 113 |
| CCCNC(=O)Nc1ccc(Oc2ncnc3cc(OC)c(OC)cc23)cc1Cl | 97.6 | 104 |
| NC(=O)Nc1cc(-c2cccc(F)c2)sc1C(=O)N[C@H]1CCCNC1 | 116 | 92.3 |
| Cc1ccc(NC(=O)c2cccc(N(C)C)c2)cc1NC(=O)c1ccc(O)cc1 | 95.9 | 95.6 |
| Cc1[nH]nc2ccc(-c3cncc(OC[C@@H](N)Cc4ccccc4)c3)cc12 | 101 | 104 |
| O=c1ncn2nc(Sc3ccc(F)cc3F)ccc2c1-c1c(Cl)cccc1Cl | 95.2 | 103 |
